Assay results reported in article PMC7862700, “An all-to-all approach to the identification of sequence-specific readers for epigenetic DNA modifications on cytosine”.

Legend:
Test in all cases: DAPPL (digital affinity profiling via proximity ligation, sequencing); 10 mM Tris-HCl pH 7.5, 50 mM NaCl, 1 mM DTT, 4% glycerol, room temperature, 30 min; GST-TFs on glutathione beads, 16-mer random dsDNA library, 0.1% formaldehyde crosslink after washing; high values mean tight binding
Details in all cases: protein: recombinant; tags: N-terminal GST; dsDNA, one strand shown
FLI1 = biological target: T1, FLI1 (Homo sapiens, UniProt Q01543 1-452)
T1 sequence: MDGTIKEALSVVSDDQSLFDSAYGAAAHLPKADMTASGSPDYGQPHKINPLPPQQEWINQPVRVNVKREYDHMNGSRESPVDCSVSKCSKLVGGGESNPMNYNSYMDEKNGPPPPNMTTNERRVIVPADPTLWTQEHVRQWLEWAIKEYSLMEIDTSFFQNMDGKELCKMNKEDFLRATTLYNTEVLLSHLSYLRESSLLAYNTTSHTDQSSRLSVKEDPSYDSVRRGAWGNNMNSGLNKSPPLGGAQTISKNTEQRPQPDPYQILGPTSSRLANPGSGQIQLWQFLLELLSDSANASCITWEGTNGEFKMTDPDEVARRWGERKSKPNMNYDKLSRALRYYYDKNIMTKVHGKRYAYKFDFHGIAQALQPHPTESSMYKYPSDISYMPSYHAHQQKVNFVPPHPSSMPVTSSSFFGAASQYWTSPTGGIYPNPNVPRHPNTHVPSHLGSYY
Outline: (§1)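 Human transcription factors were made in yeast as GST fusions, captured on glutathione beads and barcoded with DNA. With a tag-only sample included, the pool was incubated with 200 nmole of a random double-stranded 16-mer DNA library in Tris/NaCl/DTT/glycerol buffer at room temperature for 30 min, then crosslinked with 0.1% formaldehyde after washing, ligated by proximity, amplified and sequenced. For binding signal, each hexamer's read frequency for a factor is divided by its frequency for the tag-only sample.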

ELK1 = biological target: T2, ELK1 (Homo sapiens, UniProt P19419 1-428)
T2 sequence: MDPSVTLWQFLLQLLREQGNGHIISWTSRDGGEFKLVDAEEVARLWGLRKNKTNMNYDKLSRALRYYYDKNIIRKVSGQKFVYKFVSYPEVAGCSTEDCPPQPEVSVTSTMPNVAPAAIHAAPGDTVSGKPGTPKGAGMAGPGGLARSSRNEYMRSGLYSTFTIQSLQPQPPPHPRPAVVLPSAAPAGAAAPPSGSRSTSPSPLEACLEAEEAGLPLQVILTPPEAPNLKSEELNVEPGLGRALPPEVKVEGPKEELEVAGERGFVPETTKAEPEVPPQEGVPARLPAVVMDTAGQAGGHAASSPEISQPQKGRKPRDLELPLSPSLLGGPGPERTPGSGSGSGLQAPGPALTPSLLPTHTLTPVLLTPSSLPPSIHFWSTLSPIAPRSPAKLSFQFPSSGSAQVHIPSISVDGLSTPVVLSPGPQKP
Outline: as §1

GABPA = biological target: T3, GABPA (Homo sapiens, UniProt Q06546 1-454)
T3 sequence: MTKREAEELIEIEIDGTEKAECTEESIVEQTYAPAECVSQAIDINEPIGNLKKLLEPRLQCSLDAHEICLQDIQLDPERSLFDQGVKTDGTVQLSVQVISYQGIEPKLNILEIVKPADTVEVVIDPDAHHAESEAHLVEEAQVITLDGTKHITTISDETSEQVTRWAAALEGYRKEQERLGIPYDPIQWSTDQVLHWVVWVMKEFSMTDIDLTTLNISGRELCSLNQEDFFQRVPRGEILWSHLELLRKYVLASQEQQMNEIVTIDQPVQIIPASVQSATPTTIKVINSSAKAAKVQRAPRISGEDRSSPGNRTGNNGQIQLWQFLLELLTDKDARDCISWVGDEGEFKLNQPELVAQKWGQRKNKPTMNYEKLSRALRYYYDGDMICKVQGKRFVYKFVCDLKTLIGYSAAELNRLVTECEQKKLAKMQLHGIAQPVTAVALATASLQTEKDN
Outline: as §1

ERG = biological target: T4, ERG (Homo sapiens, UniProt P11308 1-479)
T4 sequence: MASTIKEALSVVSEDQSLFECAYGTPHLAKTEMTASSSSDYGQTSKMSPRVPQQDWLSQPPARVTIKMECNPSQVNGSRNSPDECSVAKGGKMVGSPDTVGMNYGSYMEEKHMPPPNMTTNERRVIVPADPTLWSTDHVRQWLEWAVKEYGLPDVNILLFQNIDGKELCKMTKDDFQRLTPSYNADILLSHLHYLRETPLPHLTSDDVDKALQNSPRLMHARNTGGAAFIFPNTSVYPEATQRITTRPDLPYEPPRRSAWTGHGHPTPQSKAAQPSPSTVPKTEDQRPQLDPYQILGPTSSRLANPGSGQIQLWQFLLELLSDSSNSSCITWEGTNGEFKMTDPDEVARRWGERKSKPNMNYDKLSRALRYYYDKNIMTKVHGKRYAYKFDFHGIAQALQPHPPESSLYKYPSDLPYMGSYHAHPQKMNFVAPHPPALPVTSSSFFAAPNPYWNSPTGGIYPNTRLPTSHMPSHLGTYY
Outline: as §1

ELF1 = ELF1 (Homo sapiens, UniProt P32519 1-619)
ELF1, sequence (P32519 whole entry): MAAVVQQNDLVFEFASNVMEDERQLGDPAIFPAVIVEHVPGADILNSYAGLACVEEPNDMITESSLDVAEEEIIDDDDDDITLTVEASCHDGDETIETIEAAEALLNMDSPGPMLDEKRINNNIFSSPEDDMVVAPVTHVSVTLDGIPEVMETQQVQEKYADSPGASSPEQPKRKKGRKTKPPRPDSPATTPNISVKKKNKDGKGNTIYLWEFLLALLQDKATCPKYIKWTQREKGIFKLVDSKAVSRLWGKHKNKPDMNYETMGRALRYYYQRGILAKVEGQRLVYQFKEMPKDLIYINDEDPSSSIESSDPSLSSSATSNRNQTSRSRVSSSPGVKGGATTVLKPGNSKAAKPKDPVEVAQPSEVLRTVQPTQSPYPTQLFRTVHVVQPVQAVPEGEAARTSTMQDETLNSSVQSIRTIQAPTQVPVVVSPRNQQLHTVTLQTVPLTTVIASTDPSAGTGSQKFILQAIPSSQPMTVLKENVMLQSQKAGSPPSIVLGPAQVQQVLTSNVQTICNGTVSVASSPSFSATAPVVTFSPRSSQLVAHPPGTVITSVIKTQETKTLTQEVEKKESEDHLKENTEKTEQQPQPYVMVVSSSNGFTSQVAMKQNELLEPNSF
Outline: as §1

EHF = biological target: T5, EHF (Homo sapiens, UniProt Q9NZC4 1-300)
T5 sequence: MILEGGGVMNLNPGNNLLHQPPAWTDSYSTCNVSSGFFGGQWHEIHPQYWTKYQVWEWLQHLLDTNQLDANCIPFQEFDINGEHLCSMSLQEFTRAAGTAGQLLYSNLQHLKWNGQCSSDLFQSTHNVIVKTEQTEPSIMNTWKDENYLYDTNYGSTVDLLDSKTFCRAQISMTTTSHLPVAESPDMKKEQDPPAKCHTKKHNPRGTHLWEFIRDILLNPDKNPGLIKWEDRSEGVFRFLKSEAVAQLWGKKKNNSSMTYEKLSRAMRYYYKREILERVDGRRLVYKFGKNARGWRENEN
Outline: as §1

SPI1 = SPI1 (Homo sapiens, UniProt P17947 1-270)
Outline: as §1

SPIB = SPIB (Homo sapiens, UniProt Q01892 1-262)
SPIB, sequence (Q01892 whole entry): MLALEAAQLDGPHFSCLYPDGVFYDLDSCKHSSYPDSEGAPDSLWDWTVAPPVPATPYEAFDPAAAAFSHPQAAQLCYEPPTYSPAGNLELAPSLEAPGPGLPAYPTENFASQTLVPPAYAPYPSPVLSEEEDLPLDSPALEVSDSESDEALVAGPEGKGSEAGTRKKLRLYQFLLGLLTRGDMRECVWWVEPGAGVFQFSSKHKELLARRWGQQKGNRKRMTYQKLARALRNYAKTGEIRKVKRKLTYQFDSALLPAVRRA
Outline: as §1

ELK3 = biological target: T6, ELK3 (Homo sapiens, UniProt P41970 1-407)
T6 sequence: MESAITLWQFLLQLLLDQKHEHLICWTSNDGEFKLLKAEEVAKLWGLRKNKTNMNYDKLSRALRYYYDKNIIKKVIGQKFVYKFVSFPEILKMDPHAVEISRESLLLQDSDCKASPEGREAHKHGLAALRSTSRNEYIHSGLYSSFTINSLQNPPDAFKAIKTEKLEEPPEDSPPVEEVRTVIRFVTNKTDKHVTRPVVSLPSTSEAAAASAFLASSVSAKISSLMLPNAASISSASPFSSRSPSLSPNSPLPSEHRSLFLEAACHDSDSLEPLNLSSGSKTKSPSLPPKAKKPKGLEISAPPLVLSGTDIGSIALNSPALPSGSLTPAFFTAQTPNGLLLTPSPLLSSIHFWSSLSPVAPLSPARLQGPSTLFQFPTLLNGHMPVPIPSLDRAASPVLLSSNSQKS
Outline: as §1

FEV = biological target: T7, FEV (Homo sapiens, UniProt Q99581 1-238)
T7 sequence: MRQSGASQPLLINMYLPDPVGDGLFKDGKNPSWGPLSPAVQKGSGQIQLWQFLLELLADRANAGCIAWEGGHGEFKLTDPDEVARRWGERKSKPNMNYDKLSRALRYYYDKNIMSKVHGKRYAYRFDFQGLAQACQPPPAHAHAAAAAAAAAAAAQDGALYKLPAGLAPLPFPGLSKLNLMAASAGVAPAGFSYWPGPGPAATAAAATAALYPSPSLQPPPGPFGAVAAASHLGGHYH
Outline: as §1

ETV5 = ETV5 (Homo sapiens, UniProt P41161 1-510)
ETV5, sequence (P41161 whole entry): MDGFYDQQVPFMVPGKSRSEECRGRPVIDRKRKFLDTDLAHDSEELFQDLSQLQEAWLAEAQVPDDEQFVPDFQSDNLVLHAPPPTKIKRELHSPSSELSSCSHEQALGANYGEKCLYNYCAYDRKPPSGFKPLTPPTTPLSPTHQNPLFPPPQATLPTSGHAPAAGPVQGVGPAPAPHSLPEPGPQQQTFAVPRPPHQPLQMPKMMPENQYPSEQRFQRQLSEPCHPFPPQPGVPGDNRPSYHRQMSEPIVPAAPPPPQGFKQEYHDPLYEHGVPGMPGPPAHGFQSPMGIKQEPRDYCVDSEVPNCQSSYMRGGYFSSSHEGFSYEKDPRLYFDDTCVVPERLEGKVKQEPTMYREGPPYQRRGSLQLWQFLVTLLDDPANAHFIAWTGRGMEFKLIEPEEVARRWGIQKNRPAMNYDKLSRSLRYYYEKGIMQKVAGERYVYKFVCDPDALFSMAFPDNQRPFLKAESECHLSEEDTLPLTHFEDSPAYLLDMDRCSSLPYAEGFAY
Outline: as §1

SPIC = biological target: T8, SPIC (Homo sapiens, UniProt Q8N5J4 1-248)
T8 sequence: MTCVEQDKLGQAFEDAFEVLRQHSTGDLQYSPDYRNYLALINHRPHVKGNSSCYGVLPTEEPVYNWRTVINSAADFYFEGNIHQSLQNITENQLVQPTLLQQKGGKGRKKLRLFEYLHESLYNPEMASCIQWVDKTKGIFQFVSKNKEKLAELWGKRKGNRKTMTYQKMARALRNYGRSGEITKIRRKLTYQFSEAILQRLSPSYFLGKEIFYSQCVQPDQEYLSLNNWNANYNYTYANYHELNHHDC
Outline: as §1

ELF4 = ELF4 (Homo sapiens, UniProt Q99607 1-663)
ELF4, sequence (Q99607 whole entry): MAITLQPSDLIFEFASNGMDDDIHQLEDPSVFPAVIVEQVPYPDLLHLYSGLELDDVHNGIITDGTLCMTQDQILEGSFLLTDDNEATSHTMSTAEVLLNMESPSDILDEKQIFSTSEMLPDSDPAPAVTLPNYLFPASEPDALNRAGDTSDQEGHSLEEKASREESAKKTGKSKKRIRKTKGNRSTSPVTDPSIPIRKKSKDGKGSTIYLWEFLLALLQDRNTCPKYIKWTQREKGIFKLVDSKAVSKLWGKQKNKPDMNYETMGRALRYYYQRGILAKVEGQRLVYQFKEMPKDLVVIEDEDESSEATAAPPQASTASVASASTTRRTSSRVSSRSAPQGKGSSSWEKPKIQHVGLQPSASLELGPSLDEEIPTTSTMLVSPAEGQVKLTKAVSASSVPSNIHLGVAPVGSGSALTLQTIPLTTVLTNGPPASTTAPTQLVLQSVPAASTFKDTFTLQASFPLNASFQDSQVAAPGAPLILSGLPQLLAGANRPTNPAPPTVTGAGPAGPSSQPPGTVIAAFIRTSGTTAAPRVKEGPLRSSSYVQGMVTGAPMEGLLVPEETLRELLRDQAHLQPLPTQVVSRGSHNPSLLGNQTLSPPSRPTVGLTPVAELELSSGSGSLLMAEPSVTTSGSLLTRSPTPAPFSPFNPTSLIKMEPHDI
Outline: as §1

ELK4 = biological target: T9, ELK4 (Homo sapiens, UniProt P28324-2 1-405)
T9 sequence: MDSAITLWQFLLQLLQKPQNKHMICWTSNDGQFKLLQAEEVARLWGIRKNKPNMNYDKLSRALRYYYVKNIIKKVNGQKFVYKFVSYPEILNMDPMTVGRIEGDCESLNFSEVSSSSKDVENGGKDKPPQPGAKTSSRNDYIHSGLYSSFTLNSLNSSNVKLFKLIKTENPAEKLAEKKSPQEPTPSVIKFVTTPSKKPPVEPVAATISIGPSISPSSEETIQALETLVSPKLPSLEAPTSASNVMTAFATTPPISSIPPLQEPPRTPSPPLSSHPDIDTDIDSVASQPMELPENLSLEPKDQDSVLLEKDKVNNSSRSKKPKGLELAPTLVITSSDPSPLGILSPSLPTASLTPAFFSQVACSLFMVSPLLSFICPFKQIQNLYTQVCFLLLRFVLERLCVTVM
Outline: as §1

ETV2 = biological target: T10, ETV2 (Homo sapiens, UniProt O00321 1-342)
T10 sequence: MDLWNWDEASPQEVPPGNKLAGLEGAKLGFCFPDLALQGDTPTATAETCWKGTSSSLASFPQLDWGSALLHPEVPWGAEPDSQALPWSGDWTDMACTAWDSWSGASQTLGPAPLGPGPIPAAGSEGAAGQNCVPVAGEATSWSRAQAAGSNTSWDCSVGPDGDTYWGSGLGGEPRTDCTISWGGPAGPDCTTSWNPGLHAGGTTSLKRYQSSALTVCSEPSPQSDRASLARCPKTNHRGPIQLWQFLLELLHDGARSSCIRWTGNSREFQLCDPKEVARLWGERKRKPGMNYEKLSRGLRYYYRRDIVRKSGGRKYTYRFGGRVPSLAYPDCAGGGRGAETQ
Outline: as §1

ELF3 = biological target: T11, ELF3 (Homo sapiens, UniProt P78545 1-371)
T11 sequence: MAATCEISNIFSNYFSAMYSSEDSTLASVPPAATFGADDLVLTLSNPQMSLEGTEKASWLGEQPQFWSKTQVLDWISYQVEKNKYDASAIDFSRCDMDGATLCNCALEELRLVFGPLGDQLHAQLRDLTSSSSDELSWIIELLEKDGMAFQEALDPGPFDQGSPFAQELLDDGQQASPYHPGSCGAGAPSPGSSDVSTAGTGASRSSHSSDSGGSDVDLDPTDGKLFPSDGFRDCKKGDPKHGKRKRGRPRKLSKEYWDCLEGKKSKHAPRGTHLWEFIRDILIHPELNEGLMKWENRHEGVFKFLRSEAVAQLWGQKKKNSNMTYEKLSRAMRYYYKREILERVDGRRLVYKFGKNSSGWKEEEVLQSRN
Outline: as §1

CRX = CRX (Homo sapiens, UniProt O43186 1-299)
CRX, sequence (O43186 whole entry): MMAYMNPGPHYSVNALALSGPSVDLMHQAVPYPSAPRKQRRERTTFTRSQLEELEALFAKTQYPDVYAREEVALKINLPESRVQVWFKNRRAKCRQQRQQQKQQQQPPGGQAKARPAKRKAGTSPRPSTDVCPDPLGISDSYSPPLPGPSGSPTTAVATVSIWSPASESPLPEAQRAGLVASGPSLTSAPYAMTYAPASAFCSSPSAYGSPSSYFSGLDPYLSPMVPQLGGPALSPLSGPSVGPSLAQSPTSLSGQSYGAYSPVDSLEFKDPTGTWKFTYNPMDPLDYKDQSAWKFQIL
Outline: as §1

ETV1 = ETV1 (Homo sapiens, UniProt P50549 1-477)
ETV1, sequence (P50549 whole entry): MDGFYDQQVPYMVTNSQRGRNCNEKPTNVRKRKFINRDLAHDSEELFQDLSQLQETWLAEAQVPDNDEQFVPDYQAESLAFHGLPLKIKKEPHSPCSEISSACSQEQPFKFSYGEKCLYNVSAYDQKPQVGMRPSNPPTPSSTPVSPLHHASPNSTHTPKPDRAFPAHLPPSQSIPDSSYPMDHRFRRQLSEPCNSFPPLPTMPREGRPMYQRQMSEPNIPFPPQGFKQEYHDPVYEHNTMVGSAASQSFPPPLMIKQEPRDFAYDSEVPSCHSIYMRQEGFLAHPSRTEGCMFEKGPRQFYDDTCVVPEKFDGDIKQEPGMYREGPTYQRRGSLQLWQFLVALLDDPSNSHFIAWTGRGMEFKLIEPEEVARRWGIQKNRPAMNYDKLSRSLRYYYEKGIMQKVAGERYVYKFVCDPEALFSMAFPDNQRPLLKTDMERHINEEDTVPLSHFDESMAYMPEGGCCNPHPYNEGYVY
Outline: as §1

Sequence: TGATGT
- binding signal (FLI1): 1.31 fold enrichment (6-mer frequency, TF over GST control)
- binding signal (ELK1): 1.31 fold enrichment (6-mer frequency, TF over GST control)
- binding signal (GABPA): 1.19 fold enrichment (6-mer frequency, TF over GST control)
- binding signal (ERG): 1.13 fold enrichment (6-mer frequency, TF over GST control)
- binding signal (ELF1): 1.26 fold enrichment (6-mer frequency, TF over GST control)
- binding signal (EHF): 1.14 fold enrichment (6-mer frequency, TF over GST control)
- binding signal (SPI1): 1.25 fold enrichment (6-mer frequency, TF over GST control)
- binding signal (SPIB): 1.41 fold enrichment (6-mer frequency, TF over GST control)
- binding signal (ELK3): 1.12 fold enrichment (6-mer frequency, TF over GST control)
- binding signal (FEV): 1.26 fold enrichment (6-mer frequency, TF over GST control)
- binding signal (ETV5): 1.22 fold enrichment (6-mer frequency, TF over GST control)
- binding signal (SPIC): 1.11 fold enrichment (6-mer frequency, TF over GST control)
- binding signal (ELF4): 1.32 fold enrichment (6-mer frequency, TF over GST control)
- binding signal (ELK4): 1.31 fold enrichment (6-mer frequency, TF over GST control)
- binding signal (ETV2): 1.26 fold enrichment (6-mer frequency, TF over GST control)
- binding signal (ELF3): 1.21 fold enrichment (6-mer frequency, TF over GST control)
- binding signal (CRX): 1.05 fold enrichment (6-mer frequency, TF over GST control)
- binding signal (ETV1): 1.26 fold enrichment (6-mer frequency, TF over GST control)
